Compound activity from PubChem BioAssay.
Hits are enriched below; roughly 3.5% of the tested compounds scored in any of these assays.
MITF inh: MITF inhibitors, primary screen, biochemical, AlphaScreen, human | Microphthalmia-associated transcription factor (Homo sapiens), O75030 | AlphaScreen MITF homodimerization, bead proximity signal | inhibition, % at 2.6 µM | actives 0.91% (n = 650,000); in the data active = inhibition above about 50%
GPR151 ag: activators of human GPR151, primary screen, cell-based, PathHunter beta-arrestin, luminescence; G-protein coupled receptor 151 (Homo sapiens), Q8TDV0; PathHunter beta-arrestin GPR151 cells; activation, % at 11.2 µM; actives 1% (n = 650,000); AID 1508602, 2020; in the data active = activation above about 4.9%
FBW7 activator: FBW7 E3 ligase activators, primary screen, biochemical, AlphaScreen, human | actives 0.13% (n = 650,000) | AID 1259310, 2017 | normalized activity (activation), % at 26.1 µM | AlphaScreen FBW7–phospho-cyclin E peptide binding, activator screen | F-box/WD repeat-containing protein 7 (Homo sapiens), Q969H0; in the data active = normalized activity above about 1.9%;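 note: purified mutant Fbw7 with reduced substrate affinity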
Target sequence (Q969H0 whole entry, looked up): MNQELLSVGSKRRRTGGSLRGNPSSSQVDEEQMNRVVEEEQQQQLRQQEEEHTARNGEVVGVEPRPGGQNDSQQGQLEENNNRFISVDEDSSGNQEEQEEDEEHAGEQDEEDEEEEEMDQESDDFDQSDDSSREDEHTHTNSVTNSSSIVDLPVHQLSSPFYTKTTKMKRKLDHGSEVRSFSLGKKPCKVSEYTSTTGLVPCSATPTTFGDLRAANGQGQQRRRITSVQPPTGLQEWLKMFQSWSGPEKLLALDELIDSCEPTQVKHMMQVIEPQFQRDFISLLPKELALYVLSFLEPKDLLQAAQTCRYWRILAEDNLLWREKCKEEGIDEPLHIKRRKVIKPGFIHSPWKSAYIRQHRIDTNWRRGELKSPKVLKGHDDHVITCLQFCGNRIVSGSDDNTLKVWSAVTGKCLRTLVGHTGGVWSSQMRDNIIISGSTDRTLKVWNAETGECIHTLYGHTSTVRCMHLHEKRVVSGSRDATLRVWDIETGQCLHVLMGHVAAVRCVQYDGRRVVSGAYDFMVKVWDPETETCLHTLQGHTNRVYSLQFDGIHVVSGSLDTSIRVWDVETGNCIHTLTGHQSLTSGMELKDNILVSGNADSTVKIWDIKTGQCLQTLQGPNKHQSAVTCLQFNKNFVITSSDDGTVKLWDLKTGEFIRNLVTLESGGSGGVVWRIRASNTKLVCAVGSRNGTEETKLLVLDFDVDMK
TEAD-YAP block: TEAD-YAP interaction inhibition, primary screen, TEAD-YAP interaction inhibitor project, luminescence, HEK-TIYL cells. TEAD-Gal4/YAP UAS-luciferase luminescence. inhibition, % at 9.12 µM. actives 1.4% (n = 640,000); in the data active = inhibition above about 32%
Of the large screens only hits and unclear results are named; the others gave an inactive call.

CN1CCN(c2ccc([N+](=O)[O-])cc2C(=O)c2ccc(Cl)cc2)CC1	TEAD-YAP block 41
O=C(O)CCc1ccc(-c2cnn3c(NCc4ccco4)ccnc23)cc1	TEAD-YAP block 33
C/C(=N\Nc1ccccc1C(=O)O)c1ccc(-n2ccnc2)cc1	none
COc1ccccc1CCc1nnc(CCC(=O)NCCSC)o1	none
Cn1cc(C(=O)N2CCN(c3ccc([N+](=O)[O-])cc3)CC2)c2c3ccccc3n(C)c2c1=O	none
CCc1nc2ccc(Nc3nccc(-c4cncc(N5CCOCC5)c4)n3)cc2o1	TEAD-YAP block 34
CC(=O)OC(=C(Cl)Cl)c1ccc(C(OC(C)=O)=C(Cl)Cl)cc1	TEAD-YAP block 41.7
CCN(CC)c1ccc(/C=N/NC(=O)c2ccc(F)cc2)c(O)c1	TEAD-YAP block 73
Cc1ncn(-c2ccc(Nc3ncc4cccc(-c5nccs5)c4n3)cc2)n1	TEAD-YAP block 56
CCC(=O)Oc1ccc(NC(=O)COc2ccc(OC)cc2)cc1	none
COc1ccc(OCC(=O)N/N=C(\C)c2ccc(O)cc2)c(Br)c1	none
COc1ccc2c(CNCc3ccccc3C)c(C(=O)O)n(Cc3ccc(F)cc3)c2c1	none
COc1cc(Nc2nc(Nc3ccc(N4CCOCC4)cc3)ncc2C)cc(OC)c1OC	TEAD-YAP block 66.3
CCCNc1nc(N2CCCC2CO)nc2c1ncn2-c1ccccc1 (configuration not stated)	TEAD-YAP block 37
CCS(=O)(=O)c1ccc2oc(C)nc2c1	none
OCCNc1nc(Nc2ccncn2)nc2c1ncn2Cc1ccc(C(F)(F)F)cc1	FBW7 activator 3.1
COCCn1c(=NC(=O)Cc2ccccc2)sc2cc(OC)ccc21	none
CCOC(=O)C1=C(C)N=c2s/c(=C\c3cn(Cc4ccccc4Cl)c4ccccc34)c(=O)n2C1c1cc(OC)ccc1OC (configuration not stated)	none
CN1C(=O)C(=Cc2ccco2)C(=O)N(C)C1=S	MITF inh 70.7
COc1ccc(/C=C/c2ccc3ccccc3[n+]2[O-])cc1	TEAD-YAP block 71.9
CC(=O)c1c(C)nn(CC(O)COc2ccc(C(=O)c3ccc(Cl)cc3)cc2)c1C (configuration not stated)	TEAD-YAP block 40
CCn1c(Cc2ccccc2)nnc1SCC(=O)Nc1cc(C)on1	none
N#Cc1ccccc1NC(=O)CSc1nnc(COc2ccccc2)o1	none
NS(=O)(=O)c1ccc(CCN=Cc2cccc3ccccc23)cc1	none
COc1cccc(OC)c1C(=O)Oc1ccc2c(=O)c(-c3ccc(Cl)cc3)c(C(F)(F)F)oc2c1	none
O=C(CCc1ccccc1)Nc1ccc(Oc2ccc3c(c2)C(=O)NC3=O)cc1	TEAD-YAP block 52
CC(C)N(CCNc1nc(NC2CCC(O)CC2)nc2c1ncn2Cc1ccc(C(F)(F)F)cc1)C(C)C (configuration not stated)	none
O=C(Nc1nc2ccccc2[nH]1)C1(c2cccs2)CCOCC1	none
Cc1ccc(OCC(=O)NNC(=O)COc2ccccc2C)cc1	none
COc1ccc(CC(=O)N2CCC(c3nc(C)ncc3-c3ccncc3)CC2)cc1	FBW7 activator 2.4
O=C(COC(=O)c1cc([N+](=O)[O-])ccc1NCCO)Nc1ccc(F)cc1	none
N.N.N.N.N.N.N.N.N.N.N.N.N.N.O.O.[Cl-].[Cl-].[Cl-].[Cl-].[Cl-].[Cl-].[Ru+2].[Ru+2].[Ru+2]	TEAD-YAP block 41
COc1cccc(OC)c1C(=O)n1nc(C)cc1C	none
Cc1cc(NC(=O)CSc2nnc(-c3ccco3)c(-c3ccco3)n2)no1	TEAD-YAP block 32
O=C(CC(NCc1ccccc1)C(=O)O)Nc1cccc(Cl)c1Cl (configuration not stated)	none
COc1cc(C(=O)N/N=C2/CCCc3ccccc32)cc(OC)c1OC	TEAD-YAP block 60
CC1CCN(C(=S)SCc2cn3cccnc3n2)CC1	none
Cn1c(C(=O)O)c(CC(=O)NCC2COc3ccccc3O2)c2ccccc21 (configuration not stated)	none
CC1(C)CC(=O)c2cc3c(N)c(C(=O)NC4CCCCC4)sc3nc2C1	FBW7 activator 2.4
CCN(CC)C(=O)C1CCCN(c2nc(NCCN3CCOCC3)c3ncn(-c4ccsc4)c3n2)C1 (configuration not stated)	TEAD-YAP block 36
Nc1ncc(N=Nc2cc(C(=O)O)cc(C(=O)O)c2)s1	MITF inh 61
CCOC(=O)C(C)Oc1ccc2c(=O)c(-c3ccc(OC(C)C)cc3)coc2c1 (configuration not stated)	none
CCOC(=O)C1(Cc2ccccc2)NC(c2cccs2)C2C(=O)N(CC)C(=O)C21 (configuration not stated)	none
CN1CCN(c2ccc(-c3cc(C(=O)NCc4nc5ccccc5[nH]4)ccn3)cc2)CC1	TEAD-YAP block 87.7
Fc1cc(-c2nc(Nc3ccc(-n4ccnc4)cc3)ncc2F)cc(N2CCOCC2)c1	TEAD-YAP block 57
COc1ccc(CCNc2cc(-c3c(C)nn(C)c3C)ncn2)cc1	none
O=C(Cc1ccc(-n2cccc2)cc1)NCc1ccc(F)cc1	TEAD-YAP block 60
N[C@H](Cc1ccc(Cl)cc1)c1nc2ncc(-c3ccncc3)cc2[nH]1	none
O=C(C1CCCC1)N1CCC(c2nc3c(nnn3Cc3ccccc3)c(=O)[nH]2)CC1	none
COc1ccc(/C=N/n2cnnc2)cc1COc1ccccc1F	none
CSc1cccc(NC(=O)CCc2ccc(S(=O)(=O)NCC(C)C)cc2)c1	none
COc1ccc(-c2nsc3c(N4CCCCC4C)ncnc23)cc1 (configuration not stated)	TEAD-YAP block 93
CCN(CC)C(=O)N1c2ccccc2C=Cc2ccccc21	TEAD-YAP block 62
COc1ccc(-c2nsc3c(N4CCC(C(N)=O)CC4)ncnc23)cc1	TEAD-YAP block 39
O=C(CSc1nnc2ccc(-c3ccc(F)cc3)nn12)NCc1ccccc1	TEAD-YAP block 41
O=C(NCCO)C(=O)NCC(c1ccco1)S(=O)(=O)c1cccs1 (configuration not stated)	none
FC(F)(F)c1cccc(CNc2nc(Nc3cccnc3)nc3c2ncn3-c2ccsc2)c1	TEAD-YAP block 55.8
CCc1ccc2nc(SCC(=O)OC)c(C#N)cc2c1	none
COc1ccc(-c2nc3ncnc(NCCc4ccc(O)cc4)c3[nH]2)cc1	TEAD-YAP block 59
O=C(O)CCC(=O)N(Cc1cccnc1)Cc1cccc(F)c1	TEAD-YAP block 48.8
COc1cc(OC)c(OC)cc1CN1CCCN(C)CC1	none
COC1COC(=O)[C@@H](C)NC(=O)C/C=C/[C@H](C)[C@@H](OC)COC(=O)C/C=C/[C@@H]1C (some centres not stated)	none (no result: TEAD-YAP block)
CC(=O)N1CCN(Cc2cc(C)ccc2C)CC1	none
Cc1ccc(C)c(CN2CCc3nnc(CNC(=O)C4CC4)n3CC2)c1	none
C=CCn1c(=O)c2c3c(sc2n2c(Nc4ccc(C(=O)OCC)cc4)nnc12)CCC3	none
Cn1nc(CC(=O)Nc2cccc(F)c2)c2ccccc2c1=O	TEAD-YAP block 34
COc1cccc(C(=O)Nc2ccc(OC(C)C)cc2)c1	TEAD-YAP block 74.8
CN(CCc1ccccn1)Cc1ccc2c(c1)CN(Cc1cccs1)CCO2	none
